Data on 5 compounds can be found in PubChem BioAssay.

Assay [1] in a line: rapamycin-like changes in RPL19A-GFP expression – cell-based, S. cerevisiae, multiplex flow cytometry, primary screen (AID 1862; in the data active = percent of DMSO control GFP below about 86%;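 also: lower values mimic rapamycin by blocking the RPL19A rise seen in DMSO cells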). Conditions: S. cerevisiae RPL19A-GFP strain, flow cytometry fluorescence, 3 h; at 10 µM; stronger effect = lower value. In general terms: In flow cytometry, cells or beads pass a laser one at a time.
Assay [2] can be described thus: TOR pathway GLN3 branch reporter MEP2-GFP changes – S. cerevisiae, multiplex flow cytometry, primary screen (AID 1867;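 active = GFP response, as percent of the DMSO control, above the screen-wide mean plus 3 SD, about 139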;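 also: median GFP channel fluorescence of barcode-gated MEP2-GFP cells measured by flow cytometry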). Conditions: S. cerevisiae MEP2-GFP strain, 3 h, at 10 µM, stronger effect = higher value.
Assay [3] is described as follows: TOR pathway RTG branch CIT2 reporter changes – S. cerevisiae, GFP fusion, multiplex flow cytometry, primary screen (AID 1870;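 active = percent response above a set limit, the screen-wide mean plus 3 SD, cut at about 130% in these data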;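 also: barcoded CIT2-GFP strain pooled with four other GFP strains with rapamycin as positive control; median GFP fluorescence per well over plate mean of DMSO wells so 100% = DMSO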). Conditions: S. cerevisiae CIT2-GFP expression, 3 h, at 10 µM, stronger effect = higher value.
A short description of assay [4]: TOR pathway LAP4-GFP level changes – S. cerevisiae, multiplex flow cytometry, primary screen (AID 1873;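 active = GFP signal, as percent of the solvent control, above the screen mean plus 3 SD, about 149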). Conditions: S. cerevisiae LAP4-GFP expression, 3 h, at 10 µM, stronger effect = higher value.
Assay [5] can be described thus: yeast AGP1-GFP level changes, GLN3 branch – cell-based, multiplex flow cytometry, S. cerevisiae, primary screen (AID 1887;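 active = GFP signal above the screen-wide mean plus 3 SD, that is over about 124.5% of the solvent control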;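 also: AGP1-GFP fusion strain of S. cerevisiae within a five-strain barcoded multiplex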). Conditions: 3 h, at 10 µM, stronger effect = higher value.
Assay [6] can be described thus: reduced mouse 2C T cell binding to pMHC/ICAM-1 vesicles – MLPCN validation set, flow cytometry, LFA-1/ICAM-1 modulator project, pilot screen (AID 2523;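 active = response below a set limit, under 55% cells CD8-positive and vesicle-bound, and CD8 cells' 90th-percentile brightness under 279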;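 as to vesicle binding response: mean PE anti-B7-1 fluorescence of CD8+ cells relative to row control; 100% = QL9-loaded vesicles with DMSO vehicle in the same plate row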). Conditions: 2C mouse CD8+ T cells, at 7 µM, stronger effect = lower value; double positive events: measured here: CD8+/vesicle+ event percentage.
Assay [7] deals with Integrin beta-1 (Homo sapiens) + Integrin alpha-4 (Homo sapiens) (UniProt P13612+P05556). Nature of the assay: alpha4beta1 integrin LIBS antibody binding reduction – U937 cells, HUTS-21 mAb, flow cytometry, validation set, VLA-4 allosteric modulator project, pilot screen (AID 2674;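 active = inhibition above 50%, about 3 SD of the validation set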;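 also: antibody binding induced by the VLA-4 ligand LDV present at three times its Kd; 0% = LDV ligand with antibody and no compound and 100% = antibody without LDV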). Conditions: HUTS-21 LIBS mAb binding, at 6.7 µM, stronger effect = higher value.
Assay [8] in a line: calorie-restriction mimetic ROS inhibitors, yeast – validation compound set, pilot screen (AID 2706;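 active = superoxide response below 65% of plate, a cut near 3 SD across the whole screen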;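 also: yeast exposed to compound for one week at 30 degrees C before staining; 100% = mean of all compound wells on the same plate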). Conditions: S. cerevisiae aging, superoxide DHE fluorescence; at 10 µM; stronger effect = lower value.
Assay [9] deals with Beta-adrenergic receptor kinase 1 (Homo sapiens) (UniProt P25098). Nature of the assay: GRK2 binders displacing RNA aptamer, biochemical, validation, human GRK2, bead flow cytometry (AID 488806;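 active = aptamer binding inhibition above 30%, about 3 SD of noise from non-fluorescent compounds; inactive = inhibition at or below 30%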). Conditions: bead-bound GRK2, FAM-aptamer displacement, at 10 µM, stronger effect = higher value.
Assay [10] concerns the target Beta-2 adrenergic receptor (Homo sapiens) (UniProt P07550). The experiment in a line: agonist-induced loss of surface beta2AR – cell-based, FAP fluorogen, flow cytometry, validation set, pilot screen (AID 504459;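 active = percent response above 42, roughly 3 SD of non-fluorescent test compounds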;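 also: agonist-driven loss of surface beta2AR via internalization measured by FAP dye flow cytometry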). Conditions: Am2.2-beta2AR cells, at 10 µM, stronger effect = higher value.
The target of assay [11] is AP-2 complex subunit beta (Homo sapiens) (UniProt P63010). The experiment in a line: beta-arrestin/AP2 interaction blockers – biochemical, validation set, GST-AP2 beads, flow cytometry, pilot screen (AID 504541;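 active = inhibition above 54%, about 3 SD of non-fluorescent compounds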;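 also: AP2 carries R879A mutation and is captured from E. coli lysate; bead-bound FITC arrestin peptide fluorescence measuring arrestin peptide binding to AP2; 0% = DMSO wells and 100% = excess unlabeled arrestin peptide control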). Conditions: FITC arrestin peptide, at 10 µM, stronger effect = higher value.
A short description of assay [12]: cytosolic pH regulators acting via V-ATPase – S. cerevisiae, pHLuorin, HTS validation (AID 504600; in the data active = response above about 15%;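 also: plate controls were DMSO for no effect and reference compound for full effect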). Conditions: V-ATPase proton transport, at 10 µM, stronger effect = higher value.
Assay [13] relates to anti-desmoglein-3 scFv antibody binding to human DSG3. Nature of the assay: blockers of pathogenic pemphigus antibody–desmoglein-3 binding – biochemical, validation compound set, bead-based, flow cytometry, pilot screen (AID 588368;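 active = binding below the plate cutoff, the plate median minus 3 SD, with a reading above zero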;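 also: signal is the median channel fluorescence of bead-bound GFP antibody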). Conditions: Protein G beads, DSG3-Fc, scFv-GFP binding, at 10 µM, stronger effect = lower value.
Assay [14] deals with Botulinum neurotoxin type F light chain protease (Clostridium botulinum). Nature of the assay: Clostridium botulinum type F light chain protease inhibitors, microsphere substrate cleavage, validation (AID 588459). Conditions: multiplex microsphere protease substrate cleavage assay, flow cytometry; at 10 µM; stronger effect = higher value.
Assay [15] addresses Botulinum neurotoxin type A (Clostridium botulinum) (UniProt P0DPI0). The experiment in a line: BoNT/A light chain protease inhibitors, biochemical, multiplex microsphere flow cytometry, validation set (AID 588460). Conditions: at 10 µM, stronger effect = higher value.
The target of assay [16] is Lethal factor (Bacillus anthracis) (UniProt P15917). Nature of the assay: Bacillus anthracis lethal factor inhibition, microsphere flow cytometry protease assay, validation at 10 µM (AID 588461). Conditions: multiplex microsphere protease cleavage assay, stronger effect = higher value.
A short description of assay [17]: Nile Red efflux blockade in pump-expressing yeast – validation compound set, multiplex, phenotypic, pilot screen (AID 588506;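 active = efflux inhibition above 0.42, the validation set average plus 4 SD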;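 also: Nile Red retained in cells so higher fluorescence means more efflux inhibition; 0 = negative control wells and 1 = enniatin B 25 µM full block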). Conditions: S. cerevisiae pump-expressing triplex, Nile Red efflux flow cytometry; at 10 µM; stronger effect = higher value.
The target of assay [18] is ATP-binding cassette sub-family B member 6 (Homo sapiens) (UniProt Q9NP58). The experiment in a line: blockers of ABCB6-driven porphyrin uptake – K562-ABCB6 cells, flow cytometry, validation set, pilot screen (AID 588550;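 active = inhibition above the screen-wide mean plus 3 SD, about 51%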;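 also: 0% = DMSO wells and 100% = benzethonium chloride 70 µM positive control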). Conditions: K562-ABCB6 porphyrin accumulation, 1 h, at 10 µM, stronger effect = higher value.
Assay [19] can be described thus: AML differentiation inducers, ER-HoxA9 marrow cells – cell-based, GFP/MAC1 double positive, flow cytometry, validation set, primary screen (AID 588685;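 active = differentiation response of at least 50%, scaled between solvent and reference control, from cells with both markers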;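 also: compound exposure lasts four days before antibody staining and flow analysis; 0% = DMSO wells and 100% = 5 µM fulvestrant positive control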). Conditions: stronger effect = higher value.

Results filed as inconclusive are left out. Active and inactive are the calls of the source. Unless noted, no rule for the calls is given here.

Chain of Integrin beta-1 (Homo sapiens) + Integrin alpha-4 (Homo sapiens) (P05556 whole entry, looked up): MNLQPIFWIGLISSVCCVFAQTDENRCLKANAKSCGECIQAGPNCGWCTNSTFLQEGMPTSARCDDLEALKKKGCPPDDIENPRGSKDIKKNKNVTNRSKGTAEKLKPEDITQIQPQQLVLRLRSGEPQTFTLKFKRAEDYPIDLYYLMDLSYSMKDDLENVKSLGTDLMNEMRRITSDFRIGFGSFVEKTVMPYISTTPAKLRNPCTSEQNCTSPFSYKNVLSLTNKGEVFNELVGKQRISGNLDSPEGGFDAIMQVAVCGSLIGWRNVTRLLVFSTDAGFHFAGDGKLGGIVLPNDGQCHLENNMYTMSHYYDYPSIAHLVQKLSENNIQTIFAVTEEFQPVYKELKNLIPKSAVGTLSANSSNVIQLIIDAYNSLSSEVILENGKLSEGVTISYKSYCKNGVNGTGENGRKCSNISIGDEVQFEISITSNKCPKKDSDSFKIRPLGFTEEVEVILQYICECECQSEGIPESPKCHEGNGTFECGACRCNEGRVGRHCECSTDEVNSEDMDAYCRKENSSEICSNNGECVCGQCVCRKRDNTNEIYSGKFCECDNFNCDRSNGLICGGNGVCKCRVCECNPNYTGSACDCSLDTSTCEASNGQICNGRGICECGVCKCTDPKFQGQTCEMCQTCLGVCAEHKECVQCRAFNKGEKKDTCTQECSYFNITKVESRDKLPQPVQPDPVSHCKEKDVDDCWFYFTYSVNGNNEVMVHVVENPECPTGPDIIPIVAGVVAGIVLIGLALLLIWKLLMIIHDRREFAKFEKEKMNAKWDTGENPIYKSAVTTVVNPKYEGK
Chain of Integrin beta-1 (Homo sapiens) + Integrin alpha-4 (Homo sapiens) (P13612 whole entry, looked up): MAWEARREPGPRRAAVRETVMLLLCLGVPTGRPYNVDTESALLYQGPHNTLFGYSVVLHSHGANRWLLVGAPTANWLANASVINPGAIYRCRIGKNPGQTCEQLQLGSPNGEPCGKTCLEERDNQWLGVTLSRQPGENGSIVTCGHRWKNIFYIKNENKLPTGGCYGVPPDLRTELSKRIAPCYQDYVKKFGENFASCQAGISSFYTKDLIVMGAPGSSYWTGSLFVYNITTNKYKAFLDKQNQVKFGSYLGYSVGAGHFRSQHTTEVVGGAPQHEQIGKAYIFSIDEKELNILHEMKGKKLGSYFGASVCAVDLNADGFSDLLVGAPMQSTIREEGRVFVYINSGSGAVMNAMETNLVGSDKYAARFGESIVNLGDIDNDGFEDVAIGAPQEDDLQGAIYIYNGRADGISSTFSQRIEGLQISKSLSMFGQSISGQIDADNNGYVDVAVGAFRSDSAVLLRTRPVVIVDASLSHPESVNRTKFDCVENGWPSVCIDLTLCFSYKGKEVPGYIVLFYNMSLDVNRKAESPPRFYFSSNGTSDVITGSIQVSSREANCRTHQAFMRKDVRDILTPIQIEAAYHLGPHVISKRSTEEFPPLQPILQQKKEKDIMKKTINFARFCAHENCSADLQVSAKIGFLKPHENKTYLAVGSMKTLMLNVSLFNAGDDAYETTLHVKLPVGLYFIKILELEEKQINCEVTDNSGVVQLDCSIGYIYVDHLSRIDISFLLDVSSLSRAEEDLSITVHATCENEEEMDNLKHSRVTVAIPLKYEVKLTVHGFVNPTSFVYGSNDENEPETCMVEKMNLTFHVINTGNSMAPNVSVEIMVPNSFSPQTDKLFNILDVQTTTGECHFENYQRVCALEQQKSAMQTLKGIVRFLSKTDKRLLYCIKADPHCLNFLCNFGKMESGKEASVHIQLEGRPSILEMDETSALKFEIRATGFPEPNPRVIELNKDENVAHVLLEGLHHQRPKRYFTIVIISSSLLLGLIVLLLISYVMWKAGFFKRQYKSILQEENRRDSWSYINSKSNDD
Chain of Lethal factor (Bacillus anthracis) (P15917 whole entry, looked up): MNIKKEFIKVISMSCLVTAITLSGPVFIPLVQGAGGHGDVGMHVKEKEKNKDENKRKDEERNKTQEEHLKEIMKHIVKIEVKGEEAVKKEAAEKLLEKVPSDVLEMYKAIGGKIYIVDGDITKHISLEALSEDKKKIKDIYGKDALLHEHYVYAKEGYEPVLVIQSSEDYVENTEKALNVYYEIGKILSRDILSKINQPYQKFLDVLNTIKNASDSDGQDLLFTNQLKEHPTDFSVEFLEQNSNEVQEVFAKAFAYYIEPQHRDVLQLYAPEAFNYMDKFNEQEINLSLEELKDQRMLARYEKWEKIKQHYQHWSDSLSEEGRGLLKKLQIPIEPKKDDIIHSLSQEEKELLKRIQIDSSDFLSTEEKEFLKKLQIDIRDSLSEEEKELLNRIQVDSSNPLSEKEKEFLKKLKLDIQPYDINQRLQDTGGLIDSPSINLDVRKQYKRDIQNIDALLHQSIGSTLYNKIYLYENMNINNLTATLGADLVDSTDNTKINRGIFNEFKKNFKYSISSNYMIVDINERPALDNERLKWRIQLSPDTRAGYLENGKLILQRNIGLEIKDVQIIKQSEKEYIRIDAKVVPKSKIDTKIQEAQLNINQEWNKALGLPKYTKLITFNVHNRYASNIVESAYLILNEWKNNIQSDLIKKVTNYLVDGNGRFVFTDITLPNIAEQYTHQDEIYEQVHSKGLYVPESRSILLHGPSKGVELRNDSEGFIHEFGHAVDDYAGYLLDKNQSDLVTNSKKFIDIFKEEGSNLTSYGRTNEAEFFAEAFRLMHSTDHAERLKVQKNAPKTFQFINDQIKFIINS
Chain of Beta-2 adrenergic receptor (Homo sapiens) (P07550 whole entry, looked up): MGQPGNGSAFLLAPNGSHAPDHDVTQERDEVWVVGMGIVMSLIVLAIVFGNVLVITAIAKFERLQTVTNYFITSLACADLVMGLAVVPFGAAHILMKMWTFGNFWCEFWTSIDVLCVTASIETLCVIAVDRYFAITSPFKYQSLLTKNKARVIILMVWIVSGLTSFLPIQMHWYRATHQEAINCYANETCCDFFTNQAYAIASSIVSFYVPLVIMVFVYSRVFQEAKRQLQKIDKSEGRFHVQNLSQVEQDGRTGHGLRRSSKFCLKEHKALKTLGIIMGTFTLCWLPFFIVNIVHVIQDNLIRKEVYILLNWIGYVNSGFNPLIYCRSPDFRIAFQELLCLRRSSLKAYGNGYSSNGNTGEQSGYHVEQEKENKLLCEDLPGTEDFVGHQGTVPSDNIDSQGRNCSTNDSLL
Chain of Beta-adrenergic receptor kinase 1 (Homo sapiens) (P25098 whole entry, looked up): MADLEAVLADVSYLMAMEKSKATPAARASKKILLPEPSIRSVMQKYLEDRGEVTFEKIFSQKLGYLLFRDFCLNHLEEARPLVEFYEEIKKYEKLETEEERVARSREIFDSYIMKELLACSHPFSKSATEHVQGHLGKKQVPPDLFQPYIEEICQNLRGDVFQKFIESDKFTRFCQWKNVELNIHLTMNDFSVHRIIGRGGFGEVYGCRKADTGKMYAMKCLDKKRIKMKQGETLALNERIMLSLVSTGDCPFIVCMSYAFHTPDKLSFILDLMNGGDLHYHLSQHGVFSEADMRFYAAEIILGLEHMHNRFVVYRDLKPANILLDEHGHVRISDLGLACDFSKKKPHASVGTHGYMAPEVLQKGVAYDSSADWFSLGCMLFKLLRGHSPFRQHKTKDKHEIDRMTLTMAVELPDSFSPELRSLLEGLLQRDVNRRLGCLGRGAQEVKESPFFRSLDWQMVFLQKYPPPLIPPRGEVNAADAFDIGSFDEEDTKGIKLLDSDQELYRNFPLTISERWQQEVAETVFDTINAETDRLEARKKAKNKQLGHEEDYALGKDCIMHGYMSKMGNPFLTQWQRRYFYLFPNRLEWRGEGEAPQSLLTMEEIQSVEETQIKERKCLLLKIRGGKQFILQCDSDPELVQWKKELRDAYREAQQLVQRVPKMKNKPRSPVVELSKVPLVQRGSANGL
Chain of AP-2 complex subunit beta (Homo sapiens) (P63010 whole entry, looked up, one chain of several): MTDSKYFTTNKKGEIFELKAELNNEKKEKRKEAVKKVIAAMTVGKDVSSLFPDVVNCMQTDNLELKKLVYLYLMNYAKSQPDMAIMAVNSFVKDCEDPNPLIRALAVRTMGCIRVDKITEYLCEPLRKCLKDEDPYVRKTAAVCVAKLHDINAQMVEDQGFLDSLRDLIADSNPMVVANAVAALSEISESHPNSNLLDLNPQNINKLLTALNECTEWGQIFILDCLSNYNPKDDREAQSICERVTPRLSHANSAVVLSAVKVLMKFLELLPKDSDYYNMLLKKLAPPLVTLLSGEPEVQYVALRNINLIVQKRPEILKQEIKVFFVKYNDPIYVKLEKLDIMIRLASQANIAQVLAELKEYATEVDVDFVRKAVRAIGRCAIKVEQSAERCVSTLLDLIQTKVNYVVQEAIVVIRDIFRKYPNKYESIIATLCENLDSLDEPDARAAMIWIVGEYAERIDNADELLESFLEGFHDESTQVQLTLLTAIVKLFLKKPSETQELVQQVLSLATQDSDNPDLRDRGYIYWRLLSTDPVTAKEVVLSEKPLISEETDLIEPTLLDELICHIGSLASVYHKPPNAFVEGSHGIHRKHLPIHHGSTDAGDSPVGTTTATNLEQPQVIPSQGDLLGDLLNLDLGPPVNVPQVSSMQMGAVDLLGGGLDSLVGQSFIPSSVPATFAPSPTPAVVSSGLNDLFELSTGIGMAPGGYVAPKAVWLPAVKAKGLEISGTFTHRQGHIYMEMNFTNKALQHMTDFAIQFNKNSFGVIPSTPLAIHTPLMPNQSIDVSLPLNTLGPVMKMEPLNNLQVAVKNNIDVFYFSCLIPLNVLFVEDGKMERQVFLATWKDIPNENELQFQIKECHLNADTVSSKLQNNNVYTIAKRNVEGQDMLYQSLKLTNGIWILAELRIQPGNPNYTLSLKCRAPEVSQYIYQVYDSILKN

Turning to `C[N+]1(C)[C@@H]2CC[C@H]1CC(OC(=O)C(CO)c1ccccc1)C2` (stereo partly specified), the percent of DMSO control GFP in assay [1] is 105% (inactive). Further, the GFP response vs DMSO in assay [2] is 96.3% (inactive); in assay [4], 113% (inactive). In addition, in assay [3], the percent response of DMSO control was 105% (inactive). In addition, the GFP response, % of DMSO in assay [5] was 110% (inactive). Also, the double positive events in assay [6] stood at 64.9%. Also, in [6], the vesicle binding response is 7000% (inactive). Further, the inhibition (in general, the drop in the measured response relative to a control, in per cent) was -14.1% (inactive) in assay [7]; -5.05% (inactive) in assay [11]; 3.3% (inactive) in [14]; -0.2% (inactive) in [15]; -4.9% (inactive) in assay [16]; 7% (inactive) in [18]. Moreover, the superoxide response (% of plate) in assay [8] was 91% (inactive). Also, the aptamer binding inhibition in [9] is 1% (inactive). The response was -8.13% (inactive) in assay [10] and 0.35% (inactive) in assay [12]. Besides, the binding (% of control) in assay [13] is 98% (inactive). Further, in [17], the efflux inhibition (fraction of control) is -0.1 (inactive). For the same compound, the differentiation response in [19] is -15.2% (inactive).
Take `C[C@]12CC[C@@H](O)C[C@@H]1CC[C@@H]1[C@@H]2CC[C@]2(C)C(=O)CC[C@@H]12`: the percent of DMSO control GFP in assay [1] is 100% (inactive). Besides, the GFP response vs DMSO in [2] was 99.7% (inactive); in [4] it was 147% (inactive). In assay [3], the percent response of DMSO control is 84.1% (inactive). Besides, the GFP response, % of DMSO in assay [5] is 101% (inactive). This compound also yielded a double positive events in [6] of 62.8%. Moreover, the vesicle binding response in [6] is 118% (inactive). The inhibition in [7] was -2.43% (inactive); in assay [11], -0.33% (inactive); in assay [14] it was 2% (inactive); in assay [15] it was -0.3% (inactive); in assay [16], -2.4% (inactive); in assay [18] it was 0% (inactive). Further, in assay [8], the superoxide response (% of plate) is 75.3% (inactive). In addition, the aptamer binding inhibition in [9] is 3% (inactive). Besides, the response was 20.4% (inactive) in [10] and -2.85% (inactive) in assay [12]. In addition, the binding (% of control) in assay [13] was 99% (inactive). Also, in assay [17], the efflux inhibition (fraction of control) was -0.07 (inactive). Further, the differentiation response in assay [19] was -4.57% (inactive).
As for `CC[C@@H](CO)NC(=O)[C@@H]1C=C2c3cccc4c3c(cn4C)C[C@H]2N(C)C1`, the percent of DMSO control GFP in assay [1] is 103% (inactive). For the same compound, the GFP response vs DMSO in assay [2] is 103% (inactive); in assay [4], 90.3% (inactive). The percent response of DMSO control in assay [3] is 99.8% (inactive). In addition, the GFP response, % of DMSO in assay [5] was 94.5% (inactive). For the same compound, the double positive events in assay [6] is 59.1%. In addition, the vesicle binding response in assay [6] was 158% (inactive). For the same compound, the inhibition is 8.15% (inactive) in assay [7], 0.36% (inactive) in assay [11], -6.6% (inactive) in assay [16] and 7% (inactive) in assay [18]. The superoxide response (% of plate) in assay [8] is 108% (inactive). Moreover, in [9], the aptamer binding inhibition was 2% (inactive). Also, the response in assay [12] is -0.46% (inactive). Moreover, the binding (% of control) in assay [13] is 104% (inactive). In addition, the efflux inhibition (fraction of control) in assay [17] was 0.56 (active). For the same compound, the differentiation response in assay [19] is 1.41% (inactive).
With `C[C@H]1CCC[C@H](O)CCCCCc2cc(O)cc(O)c2C(=O)O1`, in [1], the percent of DMSO control GFP is 104% (inactive). Further, the GFP response vs DMSO in [2] was 94.8% (inactive); in [4], 87.3% (inactive). For the same compound, the percent response of DMSO control in assay [3] is 106% (inactive). Moreover, the GFP response, % of DMSO in assay [5] was 105% (inactive). This compound had a double positive events in [6] of 52.7%. For the same compound, the vesicle binding response in assay [6] was 191% (inactive). For the same compound, the inhibition in assay [7] is -7.7% (inactive); in assay [11], -16.7% (inactive); in assay [14], 0.3% (inactive); in assay [15] it was -0.8% (inactive); in assay [16] it was -4.3% (inactive); in assay [18] it was 9% (inactive). For the same compound, the superoxide response (% of plate) in assay [8] is 106% (inactive). Also, the aptamer binding inhibition in assay [9] was -4% (inactive). Also, the response in [12] is 3% (inactive). Moreover, the binding (% of control) in assay [13] was 106% (inactive). Also, the efflux inhibition (fraction of control) in assay [17] was -0.28 (inactive). Also, the differentiation response in assay [19] was -34.1% (inactive).
`Cc1cc(OCc2cc(C(=O)O)oc2C)c2c3c(c(=O)oc2c1)CCCC3`: in assay [1], the percent of DMSO control GFP was 104% (inactive). The GFP response vs DMSO in assay [2] was 97.2% (inactive); in [4], 96.6% (inactive). In assay [3], the percent response of DMSO control is 114% (inactive). The GFP response, % of DMSO in assay [5] was 101% (inactive). Also, in assay [6], the double positive events was 66.4%. For the same compound, the vesicle binding response in [6] was 282% (inactive). The inhibition in assay [7] was 7.85% (inactive); in assay [11] it was -4.24% (inactive); in [14] it was -2% (inactive); in assay [15], -0.5% (inactive); in [16], -8.8% (inactive); in assay [18] it was 6% (inactive). In assay [8], the superoxide response (% of plate) is 90.3% (inactive). For the same compound, in [9], the aptamer binding inhibition was 4% (inactive). The response in assay [10] was -5.78% (inactive); in assay [12] it was -0.71% (inactive). In [13], the binding (% of control) is 97.1% (inactive). Further, the efflux inhibition (fraction of control) in assay [17] is -0.01 (inactive). Further, the differentiation response in assay [19] is 6.11% (inactive).
